# High-throughput results as filed in PubChem.
# This is one part of a sample in which hits are shown more often than they occur.
# EZH2 inh = inhibitors of human EZH2/PRC2 methyltransferase; Q15910; PRC2 H3K27 methylation, DELFIA TRF, 1 h; inhibition, % at 12.5 µM; 0.35% of 57,000 active; AID 651548;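 active means mean inhibition of replicates at least 50% and every single replicate also reaching 50%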;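 further: dimethyl H3K27 on biotinylated H3 21-44 peptide detected by antibody; plate controls were median neutral control wells for no effect and median positive control wells for full effect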
# Target sequence (Q15910 whole entry, looked up): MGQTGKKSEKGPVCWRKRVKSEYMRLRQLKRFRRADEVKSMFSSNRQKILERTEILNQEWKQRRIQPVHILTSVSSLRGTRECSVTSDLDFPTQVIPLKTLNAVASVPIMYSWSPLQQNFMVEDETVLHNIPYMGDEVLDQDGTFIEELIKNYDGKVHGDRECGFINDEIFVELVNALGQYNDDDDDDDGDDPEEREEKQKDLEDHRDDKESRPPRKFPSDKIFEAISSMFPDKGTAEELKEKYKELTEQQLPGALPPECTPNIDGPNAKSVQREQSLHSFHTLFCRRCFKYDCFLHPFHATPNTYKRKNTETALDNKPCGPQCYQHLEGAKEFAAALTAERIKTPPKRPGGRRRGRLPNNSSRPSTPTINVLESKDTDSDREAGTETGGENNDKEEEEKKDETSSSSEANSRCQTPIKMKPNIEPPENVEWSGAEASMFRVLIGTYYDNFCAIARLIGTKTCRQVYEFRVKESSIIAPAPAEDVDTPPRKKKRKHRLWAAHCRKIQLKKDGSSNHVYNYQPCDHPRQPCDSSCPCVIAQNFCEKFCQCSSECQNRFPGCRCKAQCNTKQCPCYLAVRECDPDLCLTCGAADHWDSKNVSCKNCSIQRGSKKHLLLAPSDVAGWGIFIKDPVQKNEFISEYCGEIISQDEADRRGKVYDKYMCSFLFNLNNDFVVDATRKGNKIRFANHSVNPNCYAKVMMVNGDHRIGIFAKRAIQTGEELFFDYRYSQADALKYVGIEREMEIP
# * hit, by the source's call.
SMILES,EZH2 inh
COc1cc(C2OC[C@@H]3[C@@H](c4cc(OC)c(O)c(OC)c4)OC[C@H]23)cc(OC)c1O (stereo partly drawn),-26.5
Cc1ccc(S(=O)(=O)NC(C)C(=O)Nc2cccc(C(F)(F)F)c2)cc1 (stereo not drawn),-1.6
O=C(O)CCCCCC(=O)N/N=C/c1ccc(N(c2ccccc2)c2ccccc2)cc1,60.9*
O=C(O)c1cccc(/C=N/NC(=O)c2ccccn2)c1,4.6
O=C(CSc1n[nH]c(-c2ccc(Cl)cc2Cl)n1)Nc1cccc(C(F)(F)F)c1,29.1
COC(=O)c1ccc(/C=N/NC(=O)c2ccccc2O)cc1,20.0
CC(Sc1nc(-c2ccccc2)c(C#N)c(=O)[nH]1)C(=O)Nc1ccc(Cl)cc1 (stereo not drawn),46.0
CC(C)N(Cc1nc(-c2ccc(Cl)cc2)no1)S(=O)(=O)c1ccc(F)cc1,36.5
O=C(O)CCCCCCC(=O)N/N=C/c1ccc(F)cc1,7.2
COc1cc([C@H]2OC[C@H]3[C@@H]2CO[C@H]3c2ccc(OC)c(OC)c2)ccc1O,8.6
O=C(O)CCCCCCC(=O)N/N=C/c1cc(Br)ccc1O,-5.6
COc1ccc(NC(=O)CN2CCN(S(=O)(=O)c3ccc(F)cc3)CC2)cc1,-3.9
COCc1cc(O)c(O)c(O)c1-c1c(COC)cc(O)c(O)c1O,88.0*
COC(=O)c1c(NC(=S)Nc2cccc(NC(C)=O)c2)sc(C)c1C,10.0
COC(=O)C(CC#Cc1ccc2c(c1)[C@]1(C(=O)N2)[C@H](c2ccc(O)cc2)N2[C@H](c3ccccc3)[C@H](c3ccccc3)OC(=O)[C@H]2[C@@H]1C(=O)O)C(=O)OC,34.0
Cc1cc(-c2ccc(N=Nc3cc(S(=O)(=O)O)c4ccccc4c3N)c(C)c2)ccc1N=Nc1cc(S(=O)(=O)O)c2ccccc2c1N,99.3*
Cn1cnnc1SCC(=O)c1ccc([N+](=O)[O-])cc1,1.6
Cc1cc2nc(-c3ccc(C)c(NC(=O)COc4ccc([N+](=O)[O-])cc4)c3)oc2cc1C,-3.4
C=C(C(=O)O[C@@H]1O[C@H](CO)[C@@H](O)[C@H](O)[C@H]1O)[C@@H]1CC[C@@]2(C)C[C@H](O)C[C@@](C)(O)C2C1 (stereo partly drawn),64.1*
C[C@H]1CN([C@@H](C)CO)S(=O)(=O)c2ccc(C3=CCCCC3)cc2O[C@H]1CN(C)Cc1cccc(C(=O)O)c1,17.2
COc1ccc(S(=O)(=O)N(C)CC(=O)Nc2ccc(Br)cc2F)cc1OC,-6.3
COc1ccc([C@@H]2C=C(C(=O)O)O[C@H](OCc3ccc(CO)cc3)C2)cc1,-4.8
COc1ccc(C(=O)CC2(O)C(=O)N(Cc3ccccc3Cl)c3ccc(Cl)cc32)cc1OC (stereo not drawn),-3.9
O=c1c(O[C@@H]2O[C@H](CO)[C@@H](O)[C@H](O)[C@H]2O)c(-c2ccc(O)cc2)oc2cc(O)cc(O)c12,-4.9
OCCCn1c(-c2ccc(Cl)cc2)cn2c3ccccc3nc12,-1.3
SMILES,EZH2 inh
Nc1c(S(=O)(=O)O)cc(Nc2ccc(Cl)cc2)c2c1C(=O)c1ccccc1C2=O,67.6*
COC(=O)c1cc(OC)c(OC)cc1NC(=O)COc1cccc(C)c1C,-1.8
C[C@H]1CN([C@@H](C)CO)S(=O)(=O)c2ccc(/C=C/c3ccccc3)cc2O[C@H]1CN(C)Cc1ccccc1,10.3
C[C@@H]1CN([C@@H](C)CO)S(=O)(=O)c2ccc(C#CCC3CCCC3)cc2O[C@H]1CN(C)Cc1cccc(C(=O)O)c1,61.9*
C=CCOC(=O)C(=O)/C=C/C(C)(C)C,-0.3
Cc1ccc(-c2cc3ccccn3c2C(=O)CSc2nnc(C)s2)cc1,52.8*
CN(CC(=O)Nc1cccnc1)S(=O)(=O)c1ccc2ccccc2c1,-0.2
Clc1ccc(SCc2csc(-c3ccsc3)n2)cc1,62.9*
O[C@@H]1[C@@H](O)[C@H](OC/C=C/c2ccccc2)O[C@H](CO[C@@H]2OC[C@H](O)[C@H](O)[C@H]2O)[C@H]1O,89.6*
COc1cccc(NC(=O)CSc2nnc(-c3ccco3)n2-c2ccccc2)c1,15.8
Cc1cccc(-c2nnc(SCC(=O)c3ccccc3)n2-c2ccccc2)c1,-5.9
O=C(OCc1nc2ccccc2s1)c1ccco1,-0.7
CCOc1cc(OCC)cc(C(=O)N[C@@H](Cc2ccc(N=[N+]=[N-])cc2)C(=O)OC)c1,4.7
COc1cc(O)c2c(=O)c(OC)c(-c3cc(O)c(OC)c(OC)c3)oc2c1,-16.8
CC(C)=CCC/C(C)=C/CCC1(C)Oc2c(c(O)cc3c2CN(C(CCC(=O)O)C(=O)O)C3=O)CC1O (stereo not drawn),3.5
Cn1c(SCC(=O)c2ccc(F)cc2)nnc1-c1ccc(NC(=O)c2ccccc2Br)cc1,-5.2
O=C1N(CCS(=O)(=O)c2ccccc2)c2ccccc2[C@H]2OC(c3ccc(OCCCO)cc3)=N[C@@]12CCS(=O)(=O)c1ccccc1,0.5
Cc1ccc2oc(-c3cccc(NC(=O)COc4ccc5ccccc5c4)c3)nc2c1,18.5
Clc1ccc2nc(SCc3csc(Nc4ccccc4)n3)oc2c1,42.2
C[C@@H]1CN([C@H](C)CO)C(=O)c2cc(C#Cc3ccncc3)cnc2O[C@H]1CN(C)CC1CCOCC1,99.7*
Cc1ccc([N+](=O)[O-])c(OCCCSc2ncccn2)c1,15.9
Cc1sc(NC(=O)c2cc(-c3cccnc3)nc3ccccc23)c(C(=O)NC2CCCCC2)c1C,-6.9
Cc1ccc(C)c(NC(=O)C(C)N(c2ccc(C)c(C)c2)S(C)(=O)=O)c1 (stereo not drawn),6.3
C[C@@H]1CN([C@@H](C)CO)C(=O)c2cc(C#Cc3ccncc3)cnc2O[C@@H]1CN(C)CC1CCOCC1,13.5
COC(=O)C1=COC(O[C@@H]2O[C@H](CO)[C@@H](O)[C@H](O)[C@H]2O)[C@H]2[C@@H]1[C@H](OC(=O)CCc1ccc(O)cc1)C[C@]2(C)O (stereo partly drawn),2.1
SMILES,EZH2 inh
CC(=O)c1c(C)oc2ccc(N(C(=O)c3ccncc3)S(=O)(=O)c3ccc(F)cc3C)cc12,12.5
COc1ccc(N(C(C)C(=O)Nc2ccc(C(F)(F)F)cc2)S(C)(=O)=O)cc1 (stereo not drawn),-2.6
CC(C)(c1ccc(NS(=O)(=O)C(F)(F)F)cc1)c1ccc(C(C)(C)c2cccc(NS(=O)(=O)C(F)(F)F)c2)cc1,51.9*
Cc1c(C(=O)C2C(=O)C(=O)N(CCN3CCOCC3)C2c2ccccn2)cnn1-c1ccccc1 (stereo not drawn),-1.0
CN1CCN(C(=O)CN(c2ccc(I)cc2)S(=O)(=O)c2ccccc2)CC1,1.6
C=C1CCC2C(C)(CO)CCCC2(C)C1CC/C(C)=C/C(=O)O (stereo not drawn),13.5
COc1ccc(COC[C@]23NC(=S)N[C@H](c4ccccc4O2)[C@H]3CO[Si](C)(C)C(C)(C)C)cc1,9.4
COc1cccc2cc(-c3nnc(SCC(=O)N4c5ccccc5Sc5ccccc54)n3C)oc12,5.4
COCCn1c(SCC(=O)N2CCOCC2)nc2c(c1=O)SC(C)C2 (stereo not drawn),14.3
Cc1ccc(C)c(OCCCCSc2ncccn2)c1Cl,55.6*
Cc1ccc(Oc2ccc(NC(=O)CN3C(=O)C4C5C=CC(C6CC56)C4C3=O)cc2)cc1 (stereo not drawn),-23.3
